According to PubChem BioAssay (Tox21):
Where “and” joins values, the source holds several entries; their conditions need not be identical. Equal values may be shown once. Inconclusive results are not listed. Some structures have more than one record in an assay (separate samples or runs), and their calls can disagree. Calls of active or inactive are those of the source. Unless noted, calls come from the whole dose curve.

What was measured:
[1] = target: Gonadotropin-releasing hormone receptor (Homo sapiens) (UniProt P30968); test: Human gonadotropin-releasing hormone receptor (GnRHR) small molecule agonists, calcium flux assay in GnRHR-HEK293 cells (AID 1920063); note: nearly all actives have a fitted effect of over 35% in size
Gonadotropin-releasing hormone receptor (Homo sapiens), sequence (P30968 whole entry, looked up): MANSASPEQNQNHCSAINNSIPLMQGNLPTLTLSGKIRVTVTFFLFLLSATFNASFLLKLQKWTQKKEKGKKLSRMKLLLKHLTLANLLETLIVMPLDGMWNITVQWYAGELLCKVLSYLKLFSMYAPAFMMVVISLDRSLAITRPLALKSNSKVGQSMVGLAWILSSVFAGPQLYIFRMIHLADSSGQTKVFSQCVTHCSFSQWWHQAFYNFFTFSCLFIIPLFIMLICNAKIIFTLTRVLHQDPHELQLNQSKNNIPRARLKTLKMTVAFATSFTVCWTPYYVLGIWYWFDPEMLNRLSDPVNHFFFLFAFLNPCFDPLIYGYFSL
How it was run: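 Agonist mode: compounds at 15 concentrations, in triplicate, went onto calcium dye-loaded GnRHR-HEK293 cells. Intracellular calcium was then followed as 480/540 nm fluorescence at 1 s intervals over 3 min.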

[2] = G protein-coupled receptor (GPCR) small molecule agonists, calcium flux assay: HEK293 wild type cell line counter screen (AID 1920065)
How it was run: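 Calcium flux counter screen: compound added in agonist mode at 15 concentrations in triplicate to dye-loaded parental HEK293 cells. Fluorescence (480/540) read kinetically for 3 min; ATP served as positive control.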

[3] = p53 small molecule agonists, cell-based qHTS assay with human liver microsomes: qHTS cell viability counter screen (AID 1963579); note: nearly all actives have a fitted effect of over 45% in size
How it was run: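 Metabolic activation used human liver microsomes and NADPH, both 0.5 mg/mL final, over 16 hours at 37 C on p53RE-bla cells (4,000/well). Cytotoxicity measured by CellTiter-Glo luminescence, 30 min at room temperature.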

[4] = p53 small molecule agonists, cell-based qHTS assay with rat liver microsomes: qHTS cell viability counter screen (AID 1963580); note: nearly all actives have a fitted effect of over 45% in size
How it was run: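 Cytotoxicity counter screen: intracellular ATP read by CellTiter-Glo luminescence in the p53 reporter wells. HCT-116 p53RE-bla cells were treated for 16 h at 37 C alongside rat liver microsomes and NADPH, each 0.5 mg/mL final.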

[5] = p53 small molecule agonists, cell-based qHTS assay: qHTS cell viability counter screen (AID 1963581); note: nearly all actives have a fitted effect of over 45% in size; note: potency is the fitted concentration of half-maximal effect
How it was run: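 Counter screen read by CellTiter-Glo luminescence (ATP content, 30 min at room temperature), run in the same wells as the beta-lactamase reporter read. HCT-116 p53RE-bla cells saw compounds for 16 h at 37 C.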

[6] = cAMP Responsive Elements (CRE) small molecule agonists, cell-based qHTS assay (AID 1963590)
How it was run: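 Agonist mode: compound added to CRE-bla HEK 293T cells (2,000/well, 18 h after plating) for 3 h at 37 C/5% CO2. Reporter activity detected via FRET beta-lactamase substrate, 2 h room-temperature loading.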

[7] = cAMP Responsive Elements (CRE) small molecule antagonists, cell-based qHTS assay (AID 1963591; active = well fitted inhibition curve with a large enough effect in the signal ratio in the repeat runs, not every such curve was filed as active; the % refers to the signal ratio)
How it was run: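 Antagonist mode: compounds are added alongside the adenylyl cyclase activator NKH477 (0.25 uM final) to CRE-bla HEK293T cells for 3 h. LiveBLAzer FRET substrate, 2 h at room temperature, reports bla expression.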

[8] = target: Beta-2 adrenergic receptor (Homo sapiens) (UniProt P07550); test: Adrenergic beta2 receptor (ADRB2) small molecule antagonists, cell-based qHTS assay (AID 1963592); note: series mostly up to about 92 µM; nearly all actives have a fitted effect of over 50% in size
Beta-2 adrenergic receptor (Homo sapiens), sequence (P07550 whole entry, looked up): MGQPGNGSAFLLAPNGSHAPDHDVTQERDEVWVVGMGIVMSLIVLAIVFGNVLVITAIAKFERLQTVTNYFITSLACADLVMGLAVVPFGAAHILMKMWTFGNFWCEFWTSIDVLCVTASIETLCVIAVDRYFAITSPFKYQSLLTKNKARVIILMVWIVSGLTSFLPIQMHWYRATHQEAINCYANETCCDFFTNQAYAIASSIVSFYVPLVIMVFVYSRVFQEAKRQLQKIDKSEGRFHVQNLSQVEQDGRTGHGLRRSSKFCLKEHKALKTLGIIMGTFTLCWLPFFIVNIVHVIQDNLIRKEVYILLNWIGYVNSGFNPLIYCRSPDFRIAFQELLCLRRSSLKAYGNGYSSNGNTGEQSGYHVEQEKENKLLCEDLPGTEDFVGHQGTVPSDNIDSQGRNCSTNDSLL
How it was run: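 Assay format: CHO-ADRB2 cells, 18-20hr seeding at 37C/5% CO2, then compound plus 1nM isoproterenol agonist mix for 0.5hr RT. Homogeneous time-resolved fluorescence cAMP detection after 1hr, expressed as 665/615 nm ratio.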

[9] = target: Beta-2 adrenergic receptor (Homo sapiens) (UniProt P07550); test: Adrenergic beta2 receptor (ADRB2) small molecule agonists, cell-based qHTS assay (AID 1963593);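 note: CHO cells stably overexpressing human ADRB2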
How it was run: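 CHO cells stably over-expressing ADRB2 were plated overnight at 37C, then dosed with compounds plus a stimulation mix containing 100uM IBMX and 25uM Ro-20-1724 for 0.5hr at room temperature. cAMP was measured by HTRF competition, 1hr.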

[10] = target: D(2) dopamine receptor (Homo sapiens) (UniProt P14416); test: Dopamine D2 receptor (DRD2) small molecule agonists, cell-based qHTS assay (AID 1963594); note: nearly all actives have a fitted effect of over 35% in size
D(2) dopamine receptor (Homo sapiens), sequence (P14416 whole entry, looked up): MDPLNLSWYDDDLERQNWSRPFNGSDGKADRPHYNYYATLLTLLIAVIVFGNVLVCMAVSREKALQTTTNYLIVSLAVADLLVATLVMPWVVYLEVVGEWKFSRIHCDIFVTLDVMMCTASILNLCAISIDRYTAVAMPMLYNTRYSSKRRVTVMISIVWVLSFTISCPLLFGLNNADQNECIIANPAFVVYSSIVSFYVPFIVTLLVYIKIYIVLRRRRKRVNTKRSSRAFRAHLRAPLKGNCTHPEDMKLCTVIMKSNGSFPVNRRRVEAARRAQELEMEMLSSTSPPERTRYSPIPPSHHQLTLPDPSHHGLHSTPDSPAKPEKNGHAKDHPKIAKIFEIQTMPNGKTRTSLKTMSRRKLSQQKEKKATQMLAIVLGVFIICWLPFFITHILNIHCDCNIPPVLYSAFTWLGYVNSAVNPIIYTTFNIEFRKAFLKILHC
How it was run: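 cAMP accumulation in DRD2-HEK293 cells measured by HTRF after 1 h detection; compounds added 10 min before NKH477 (200nM […]) forskolin-analogue stimulation, 30 min at room temperature, with Ro20-1724 present at 0.1 mM final.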

[11] = target: D(2) dopamine receptor (Homo sapiens) (UniProt P14416); test: Dopamine D2 receptor (DRD2) small molecule antagonists, cell-based qHTS assay (AID 1963595; active = well fitted inhibition curve with a large enough effect in the signal ratio in the repeat runs, with a control signal flat; the % refers to the signal ratio; note: potency is the fitted concentration of half-maximal effect)
How it was run: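 HEK293 cells stably expressing DRD2, preincubated with 0.1 mM Ro20-1724 and compounds 10 min, were stimulated with 200 nM NKH477 plus 12 nM quinpirole for 30 min at room temperature; cAMP measured by HTRF (665/620 nm).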

[12] = p53 small molecule agonists, cell-based qHTS assay with rat liver microsomes (AID 1963578)
How it was run: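 Metabolic activation by rat liver microsomes and NADPH, each 0.5 mg/mL final, added right after compounds to p53RE-bla reporter cells (4,000/well, plated 5 h earlier). 16 h at 37 C, then LiveBLAzer substrate for 2 h at room temperature in the dark; fluorescence read-out.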

[13] = p53 small molecule agonists, cell-based qHTS assay (AID 1963582; active = well fitted activation curve with a large enough effect in the signal ratio in the repeat runs, not every such curve was filed as active; the % refers to the signal ratio)
How it was run: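 Read-out is beta-lactamase FRET fluorescence after 2 h at room temperature with LiveBLAzer B/G substrate. p53 response element-bla cells were treated 16 h at 37 C with compounds in DMSO, added 5 h after seeding.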

[14] = target: 5-hydroxytryptamine receptor 2A (Homo sapiens) (UniProt P28223); test: 5-hydroxytryptamine receptor 2A (HTR2A) small molecule antagonists, cell-based qHTS assay (AID 1963586); note: nearly all actives have a fitted effect of over 45% in size; note: potency is the fitted concentration of half-maximal effect
5-hydroxytryptamine receptor 2A (Homo sapiens), sequence (P28223 whole entry, looked up): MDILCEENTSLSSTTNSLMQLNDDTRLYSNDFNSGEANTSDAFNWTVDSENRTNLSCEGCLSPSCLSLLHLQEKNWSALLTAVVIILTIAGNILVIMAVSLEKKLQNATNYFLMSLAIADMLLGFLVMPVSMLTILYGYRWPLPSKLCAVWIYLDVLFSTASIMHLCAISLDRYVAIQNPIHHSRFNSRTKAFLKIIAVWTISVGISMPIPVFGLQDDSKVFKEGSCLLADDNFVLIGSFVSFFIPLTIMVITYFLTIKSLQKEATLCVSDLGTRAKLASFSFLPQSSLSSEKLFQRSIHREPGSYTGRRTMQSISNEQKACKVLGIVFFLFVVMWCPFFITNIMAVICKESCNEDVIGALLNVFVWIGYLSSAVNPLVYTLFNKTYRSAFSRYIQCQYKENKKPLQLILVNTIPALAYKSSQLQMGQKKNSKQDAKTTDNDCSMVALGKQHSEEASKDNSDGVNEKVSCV
How it was run: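 CHO cells stably expressing human HTR2A were plated for 18 h at 37 C, then loaded with calcium dye for 1 h. Compounds were preincubated 5 min at room temperature before DOI (4 nM solution) was added. Kinetic fluorescence was read for 3 min.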

[15] = target: 5-hydroxytryptamine receptor 2A (Homo sapiens) (UniProt P28223); test: 5-hydroxytryptamine receptor 2A (HTR2A) small molecule agonists, cell-based qHTS assay (AID 1963587); note: nearly all actives have a fitted effect of over 30% in size; note: potency is the fitted concentration of half-maximal effect
How it was run: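 Kinetic calcium-flux fluorescence (2 min, 1 sec intervals) after compound addition in agonist mode. HTR2A-CHO cells were cultured 18 h, then dye-loaded 1 h at 37 C.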

[16] = target: Muscarinic acetylcholine receptor M1 (Homo sapiens) (UniProt P11229); test: Cholinergic receptor muscarinic 1 (CHRM1) small molecule antagonists, cell-based qHTS assay (AID 1963588); note: nearly all actives have a fitted effect of over 40% in size; note: potency is the fitted concentration of half-maximal effect
Muscarinic acetylcholine receptor M1 (Homo sapiens), sequence (P11229 whole entry, looked up): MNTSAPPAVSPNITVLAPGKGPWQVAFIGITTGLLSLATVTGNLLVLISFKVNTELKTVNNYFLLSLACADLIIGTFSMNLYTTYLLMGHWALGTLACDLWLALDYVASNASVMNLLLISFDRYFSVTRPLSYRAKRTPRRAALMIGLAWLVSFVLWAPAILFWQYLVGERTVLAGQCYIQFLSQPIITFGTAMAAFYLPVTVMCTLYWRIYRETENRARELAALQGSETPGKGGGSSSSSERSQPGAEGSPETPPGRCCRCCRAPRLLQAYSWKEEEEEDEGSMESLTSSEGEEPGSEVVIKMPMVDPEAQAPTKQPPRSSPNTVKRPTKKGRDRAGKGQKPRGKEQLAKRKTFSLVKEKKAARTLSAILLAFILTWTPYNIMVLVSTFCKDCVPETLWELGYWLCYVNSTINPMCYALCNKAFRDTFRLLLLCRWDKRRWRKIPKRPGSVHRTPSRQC
How it was run: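 Compounds were tested at 15 concentrations in three independent runs. Dye-loaded CHRM1-CHO cells were exposed 5 min at room temperature before stimulation by acetylcholine added at 50nM. Intracellular calcium was read kinetically on FDSS for 3 min.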

[17] = target: Muscarinic acetylcholine receptor M1 (Homo sapiens) (UniProt P11229); test: Cholinergic receptor muscarinic 1 (CHRM1) small molecule agonists, cell-based qHTS assay (AID 1963589); note: nearly all actives have a fitted effect of over 35% in size
How it was run: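 Agonist-mode calcium-flux screen: compounds at 15 concentrations, three independent runs, were pin-transferred onto dye-loaded human CHRM1-CHO cells. Fluorescence was then recorded kinetically every second over minutes.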

[18] = target: KiSS-1 receptor (Homo sapiens) (UniProt Q969F8); test: Human kisspeptin (KISS1R) small molecule agonists, calcium flux assay in KISS1R-HEK293 cells (AID 1920064; active = well fitted activation curve with a large enough effect in the repeat runs)
KiSS-1 receptor (Homo sapiens), sequence (Q969F8 whole entry, looked up): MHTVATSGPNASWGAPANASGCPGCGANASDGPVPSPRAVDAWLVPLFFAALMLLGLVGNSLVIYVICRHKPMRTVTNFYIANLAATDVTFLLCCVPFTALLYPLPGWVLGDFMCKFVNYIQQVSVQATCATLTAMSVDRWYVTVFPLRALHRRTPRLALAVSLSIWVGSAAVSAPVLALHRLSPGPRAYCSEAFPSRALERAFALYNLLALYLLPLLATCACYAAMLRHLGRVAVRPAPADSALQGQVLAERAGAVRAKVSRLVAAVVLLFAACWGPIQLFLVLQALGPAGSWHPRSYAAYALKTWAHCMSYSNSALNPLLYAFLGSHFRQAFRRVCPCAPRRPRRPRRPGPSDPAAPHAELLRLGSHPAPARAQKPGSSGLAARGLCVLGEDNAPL
How it was run: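 Agonist mode: intracellular calcium rise tracked at 1 s intervals over 3 min (480/540 nm) immediately after compound addition to dye-loaded KISS1R-HEK293 stable cells. Each compound tested at 15 concentrations in triplicate.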

[19] = p53 small molecule agonists, cell-based qHTS assay with human liver microsomes (AID 1963577);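 note: p53 response element beta-lactamase reporter cells with liver microsomes plus NADPH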
How it was run: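 With metabolic activation: human liver microsomes (0.5 mg/mL final) plus NADPH (0.5 mg/mL final) added alongside compounds to p53RE-bla cells; 16 h 37 C exposure; beta-lactamase read by LiveBLAzer fluorescence.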

[20] = Nuclear factor erythroid 2-related factor 2/antioxidant responsive element (Nrf2/ARE) small molecule agonists: luciferase reporter gene qHTS assay in human keratinocytes (AID 1919969); note: nearly all actives have a fitted effect of over 35% in size; note: potency is the fitted concentration of half-maximal effect
% is set by controls: 0 for no effect and ±100 for the full control effect.

CCC1(c2ccc(N)cc2)CCC(=O)NC1=O (centres undefined)
inactive: Potency [1] | Potency [2] | Potency [3] | Potency [4] | Potency [5] | Potency [6] | Potency [7] | Potency [8] | Potency [9] | Potency [10] | Potency [11]

C=CC#N
inactive: Potency [1] | Potency [2] | Potency [12] | Potency [3] | Potency [5] | Potency [13] | Potency [14] | Potency [15] | Potency [16] | Potency [17] | Potency [7] | Potency [8] | Potency [9] | Potency [10] | Potency [11]

CC(=O)O
inactive: Potency [1] | Potency [18] | Potency [2] | Potency [3] | Potency [4] | Potency [5] | Potency [14] | Potency [15] | Potency [16] | Potency [17] | Potency [6] | Potency [7] | Potency [8] | activation [9] -4.33% [at 8.39 µM] | Potency [10] | Potency [11]

COC(=O)NC(=S)Nc1ccccc1NC(=S)NC(=O)OC
inactive: Potency [18] | Potency [2] | Potency [19] | Potency [3] | Potency [4] | Potency [5] | Potency [13] | Potency [14] | Potency [16] | Potency [17] | Potency [6] | Potency [7] | Potency [8] | Potency [9] | Potency [10] | Potency [11]

Cc1ccc(-c2nc3ccc(C)cn3c2CC(=O)N(C)C)cc1
inactive: Potency [20] | Potency [1] | Potency [18] | Potency [2] | Potency [19] | Potency [12] | Potency [3] | Potency [5] | Potency [13] | Potency [14] | Potency [15] | Potency [16] | Potency [17] | Potency [6] | Potency [7] | Potency [8] | Potency [9] | Potency [10] | Potency [11]

CN(C)CCc1c[nH]c2cccc(OP(=O)(O)O)c12
inactive: Potency [20] | Potency [1] | Potency [18] | Potency [2] | Potency [19] | Potency [12] | Potency [3] | Potency [4] | Potency [5] | Potency [16] | Potency [17] | Potency [6] | Potency [7] | Potency [8] | Potency [9] | Potency [10] | Potency [11]
active: Potency [14] 0.0735 µM | Potency [15] 0.0855 µM

O=C(O)CC[N+](=O)[O-]
inactive: Potency [20] | Potency [1] | Potency [18] | Potency [2] | Potency [19] | Potency [12] | Potency [3] | Potency [5] | Potency [13] | Potency [14] | Potency [15] | Potency [16] | Potency [17] | Potency [6] | Potency [7] | Potency [8] | Potency [9] | Potency [11]

C=CC(=O)OCC(CC)(COC(=O)C=C)COC(=O)C=C
inactive: Potency [1] | Potency [18] | Potency [2] | Potency [19] | Potency [12] | Potency [14] | Potency [15] | Potency [16] | Potency [17] | Potency [10]
active: Potency [20] 2.8 µM and 6.11 µM | Potency [5] 26.4 µM
inactive and 48.6 µM (active): Potency [11]

CC1CC(CC2CCC(N)C(C)C2)CCC1N (centres undefined)
active: Potency [16] 6.04 µM
inactive: Potency [20] | Potency [1] | Potency [18] | Potency [2] | Potency [19] | Potency [12] | Potency [3] | Potency [4] | Potency [5] | Potency [14] | Potency [15] | Potency [6] | Potency [7] | Potency [8] | Potency [10] | Potency [11]
